In PubChem BioAssay (NCATS):
Results filed as inconclusive are left out. The source made the active and inactive calls. Unless noted, the call rests on the fitted dose curve; in most records, active means well fitted curve in the direction sought with a large enough effect; inconclusive means small, poorly fitted or top-dose-only effect, or another doubt; inactive means no such curve, though single readings can be large; an effect the other way counts as inactive or inconclusive.

Experiments:
[1] = target: Lysosomal acid glucosylceramidase (Homo sapiens) (UniProt P04062); experiment: Glucocerebrosidase-p2 (AID 348; in the data active means potency below about 10 µM; further: potency means the concentration at half of the fitted maximal effect); details: purified GBA, blue fluorogenic substrate, 40 min
Lysosomal acid glucosylceramidase (Homo sapiens), sequence (P04062 whole entry, looked up): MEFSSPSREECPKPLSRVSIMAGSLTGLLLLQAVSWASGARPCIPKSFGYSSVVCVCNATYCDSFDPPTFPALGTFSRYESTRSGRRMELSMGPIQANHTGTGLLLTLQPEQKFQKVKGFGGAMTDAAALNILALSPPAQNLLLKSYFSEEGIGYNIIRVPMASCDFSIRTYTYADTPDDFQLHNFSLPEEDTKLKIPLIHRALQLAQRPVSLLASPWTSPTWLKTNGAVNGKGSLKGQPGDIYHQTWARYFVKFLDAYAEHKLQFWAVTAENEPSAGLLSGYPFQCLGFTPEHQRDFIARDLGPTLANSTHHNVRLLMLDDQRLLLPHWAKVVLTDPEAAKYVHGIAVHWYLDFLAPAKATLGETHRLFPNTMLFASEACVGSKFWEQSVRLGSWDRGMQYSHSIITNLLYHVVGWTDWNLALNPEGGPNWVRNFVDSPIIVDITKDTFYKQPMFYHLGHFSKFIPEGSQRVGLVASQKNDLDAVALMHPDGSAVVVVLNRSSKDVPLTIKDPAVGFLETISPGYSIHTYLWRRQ
Method in brief: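 Normal human glucocerebrosidase (0.2 nM) with blue fluorogenic substrate (80 uM final) in citrate/phosphate pH 5.9 with 10mM sodium taurocholate, 0.01% tween-20; 40 min RT, NaOH/glycine stop; fluorescence Ex 365/Em 440; AC50 from a titration from 0.6 nM upwards.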

[2] = AP1 Signaling Pathway (AID 357; active means well fitted curve in either direction with a large enough effect, not every such curve was filed as active;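 further: ME-180 reporter cells stimulated with EGF at its EC50 level; on the % scale 0 is the no-effect control and ±100 the full control effect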); details: ME-180 AP-1-bla reporter, EGF-induced, beta-lactamase ratio, 5 h; at 7.69 µM (top of the series) unless noted
Method in brief: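 Beta-lactamase reporter under AP-1 response element, ME-180 background. Stimulus: EC50 EGF. Compound exposure 5 h, 37 °C. Detection: CCF4, 2.5 h RT, 460/530 nm. Values: AC50 from titration.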

[3] = target: Cytochrome P450 1A2 (Homo sapiens) (UniProt P05177); experiment: p450-cyp1a2 (AID 410; calls by dose curve; further: potency means the concentration at half of the fitted maximal effect)
Cytochrome P450 1A2 (Homo sapiens), sequence (P05177 whole entry, looked up): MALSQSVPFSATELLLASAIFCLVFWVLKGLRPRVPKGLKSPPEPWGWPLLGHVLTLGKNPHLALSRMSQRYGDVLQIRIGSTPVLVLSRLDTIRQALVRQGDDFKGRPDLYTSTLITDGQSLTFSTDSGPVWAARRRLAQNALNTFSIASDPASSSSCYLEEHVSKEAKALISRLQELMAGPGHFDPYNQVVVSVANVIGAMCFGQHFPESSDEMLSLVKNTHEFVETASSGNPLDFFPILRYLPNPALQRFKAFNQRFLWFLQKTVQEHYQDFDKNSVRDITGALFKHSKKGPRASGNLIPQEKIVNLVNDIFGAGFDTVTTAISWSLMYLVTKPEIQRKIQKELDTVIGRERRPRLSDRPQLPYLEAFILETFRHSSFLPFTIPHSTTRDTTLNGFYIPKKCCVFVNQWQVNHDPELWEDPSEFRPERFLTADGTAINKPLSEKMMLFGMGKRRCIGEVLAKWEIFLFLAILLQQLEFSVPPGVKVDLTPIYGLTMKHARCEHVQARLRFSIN
Method in brief: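 Read-out is luminescence from luciferin produced by CYP1A2 demethylation of Luciferin-ME (100uM, at Km). Detection reagent stopped the 60 min NADPH-dependent reaction; signals were normalized to 57 uM furafylline.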

[4] = NFAT Signaling Pathway (AID 444; active means well fitted curve in either direction with a large enough effect, not every such curve was filed as active;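 further: carbachol stimulus at about its EC50 of 1 µM final; on the % scale 0 is the no-effect control and ±100 the full control effect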); details: Jurkat NFAT-bla M1, carbachol, beta-lactamase ratio, 5 h; at 7.69 µM (top of the series) unless noted
Method in brief: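 Jurkat cells with NFAT-driven β-lactamase reporter and co-expressed M1 receptor, stimulated with carbachol (final 1 uM, ~EC50), compound titration, 5 h at 37 °C. CCF4 loaded 1 h at RT; 460/530 nm ratio gave %activity and AC50.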

[5] = Stat Signaling Pathway (AID 446; active means well fitted curve in either direction with a large enough effect, not every such curve was filed as active;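 further: ME-180 cervical cancer cells given 40 pM IL-6 alongside compound; SIE-controlled beta-lactamase reporter measured as 460/530 nm FRET emission ratio; on the % scale 0 is the no-effect control and ±100 the full control effect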); details: ME-180 (cervical carcinoma) SIE beta-lactamase reporter, IL-6 stimulated, 5 h; at 7.69 µM (top of the series) unless noted
Method in brief: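 Emission at 460 and 530 nm (excitation 405 nm) reports SIE-controlled beta-lactamase in ME-180 cells. Cells received compound with 40 pM IL-6 for 5 hrs at 37 C; data scaled between 300 pM IL-6 and 125 nM JAK-inhibitor controls.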

[6] = target: Glucocorticoid receptor (Homo sapiens) (UniProt P04150); experiment: GR-GFP Redistribution (AID 450;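 active means compounds whose dose series gives a full or clear partial fitted curve of increased nuclear translocation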; further: potency means the concentration at half of the fitted maximal effect); details: U2OS GR-GFP nuclear translocation, laser cytometry, 2 h
Glucocorticoid receptor (Homo sapiens), sequence (P04150 whole entry, looked up, the tested form may be a part): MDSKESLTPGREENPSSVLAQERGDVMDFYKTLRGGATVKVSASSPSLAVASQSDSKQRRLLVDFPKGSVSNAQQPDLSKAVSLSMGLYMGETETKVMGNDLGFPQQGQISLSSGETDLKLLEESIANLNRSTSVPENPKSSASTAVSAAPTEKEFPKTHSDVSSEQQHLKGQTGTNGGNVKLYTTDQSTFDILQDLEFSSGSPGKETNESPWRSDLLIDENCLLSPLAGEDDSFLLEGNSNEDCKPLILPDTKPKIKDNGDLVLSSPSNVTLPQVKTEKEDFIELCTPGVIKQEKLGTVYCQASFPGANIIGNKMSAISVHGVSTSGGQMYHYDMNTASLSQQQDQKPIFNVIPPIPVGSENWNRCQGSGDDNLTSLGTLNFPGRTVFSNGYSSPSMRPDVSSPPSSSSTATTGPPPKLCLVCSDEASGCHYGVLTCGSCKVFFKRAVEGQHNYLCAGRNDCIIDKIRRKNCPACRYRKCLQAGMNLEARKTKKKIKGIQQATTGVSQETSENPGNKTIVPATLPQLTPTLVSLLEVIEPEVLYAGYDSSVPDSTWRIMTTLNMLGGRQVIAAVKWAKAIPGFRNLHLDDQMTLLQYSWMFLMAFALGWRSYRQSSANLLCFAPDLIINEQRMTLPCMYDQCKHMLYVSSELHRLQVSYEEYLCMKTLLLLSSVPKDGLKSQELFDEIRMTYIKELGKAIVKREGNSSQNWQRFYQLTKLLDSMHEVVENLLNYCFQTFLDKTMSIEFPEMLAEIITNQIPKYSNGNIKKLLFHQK

[7] = target: Glucocorticoid receptor (Homo sapiens) (UniProt P04150); experiment: GR-EFC Redistribution (AID 451; calls by dose curve; further: potency means the concentration at half of the fitted maximal effect); details: CHO-K1 GR-EFC translocation, beta-gal luminescence, 2 h
Method in brief: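 CHO-K1 cells expressing nuclear EA and GR-ED fragments of b-gal; compounds titrated up to 46 uM final, 2 h at 37 C. GR nuclear translocation read as complemented b-gal luminescence after 1 h RT detection.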

[8] = target: Mitogen-activated protein kinase 10 (Mus musculus) (UniProt Q61831); experiment: JNK3 AlphaScreen Assay (AID 530; active means well fitted curve in either direction with a large enough effect, not every such curve was filed as active;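 further: kinase came from lysate of stimulated human HepG2 cells; signal reports phosphorylation of biotinylated GST-cJun 1-79 at Ser73 with 10 µM ATP; on the % scale 0 is the no-effect control and ±100 the full control effect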)
Method in brief: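 HepG2 lysate (IL-1b/TNFa pre-activated) + biotin-GST-cJun 1-79 + anti-pSer73 cJun; cpd titration, 15 min RT; ATP 10 uM start; Tris pH 7.6, MgCl2, DTT, vanadate; beads in EDTA buffer; AlphaScreen.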

[9] = target: 3',5'-cyclic-AMP phosphodiesterase 4B (Homo sapiens) (UniProt Q07343); experiment: qHTS Assay for Inhibitors of PDE-IV (AID 607; active means well fitted activation curve with a large enough effect in the main read-out, with a control signal flat, not every such curve was filed as active; further: % of control where 0% means no effect)
3',5'-cyclic-AMP phosphodiesterase 4B (Homo sapiens), sequence (Q07343 whole entry, looked up): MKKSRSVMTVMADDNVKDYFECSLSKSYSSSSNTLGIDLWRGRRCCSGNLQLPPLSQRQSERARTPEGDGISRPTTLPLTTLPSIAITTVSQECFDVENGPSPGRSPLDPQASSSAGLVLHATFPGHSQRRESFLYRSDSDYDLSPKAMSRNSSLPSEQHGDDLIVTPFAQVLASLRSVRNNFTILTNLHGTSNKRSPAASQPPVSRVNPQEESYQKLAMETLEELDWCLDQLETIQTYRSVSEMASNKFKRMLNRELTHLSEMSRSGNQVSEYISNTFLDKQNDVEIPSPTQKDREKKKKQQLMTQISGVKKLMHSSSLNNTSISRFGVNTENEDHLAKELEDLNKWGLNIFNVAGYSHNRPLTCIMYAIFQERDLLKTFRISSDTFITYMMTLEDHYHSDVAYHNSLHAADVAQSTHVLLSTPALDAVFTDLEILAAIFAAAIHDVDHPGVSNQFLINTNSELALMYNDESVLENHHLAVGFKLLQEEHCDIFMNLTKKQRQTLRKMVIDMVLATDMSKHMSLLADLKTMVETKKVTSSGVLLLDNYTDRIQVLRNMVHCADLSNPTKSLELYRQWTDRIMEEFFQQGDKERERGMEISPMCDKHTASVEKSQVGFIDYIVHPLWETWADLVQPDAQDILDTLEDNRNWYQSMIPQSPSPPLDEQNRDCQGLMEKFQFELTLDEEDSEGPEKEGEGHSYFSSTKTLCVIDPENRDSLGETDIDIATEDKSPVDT
Method in brief: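 The readout is membrane depolarisation from a cAMP-sensing CNG channel, detected with a potential dye at ex 535/em 590. Cells were HEK293-derived (endogenous PDE-IV) at 1000 cells/well, titrated up to 22.9 uM final.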

[10] = target: Cytochrome P450 3A4 (Homo sapiens) (UniProt P08684); experiment: qHTS Assay for Activators of Cytochrome P450 3A4 (AID 885); further: nearly all actives have a fitted effect of over 65% in size
Cytochrome P450 3A4 (Homo sapiens), sequence (P08684 whole entry, looked up): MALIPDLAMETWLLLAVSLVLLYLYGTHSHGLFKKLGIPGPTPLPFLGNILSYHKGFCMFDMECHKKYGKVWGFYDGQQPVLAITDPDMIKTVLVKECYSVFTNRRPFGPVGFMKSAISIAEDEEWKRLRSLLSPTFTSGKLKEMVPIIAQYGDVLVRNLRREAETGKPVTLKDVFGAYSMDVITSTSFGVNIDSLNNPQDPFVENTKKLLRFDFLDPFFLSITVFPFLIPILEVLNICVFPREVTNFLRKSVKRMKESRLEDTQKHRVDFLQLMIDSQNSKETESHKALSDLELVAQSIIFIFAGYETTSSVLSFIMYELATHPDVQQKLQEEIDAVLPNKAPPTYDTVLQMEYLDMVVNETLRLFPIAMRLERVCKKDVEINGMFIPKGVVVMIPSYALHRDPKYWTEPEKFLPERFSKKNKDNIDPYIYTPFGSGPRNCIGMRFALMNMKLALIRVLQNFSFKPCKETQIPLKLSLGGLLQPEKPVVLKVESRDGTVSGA
Method in brief: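 Activators are scored by enhanced luminescence from CYP3A4 conversion of luciferin-PPXE (25uM, equal to KM) to luciferin, after 60 min at RT with an NADPH-regenerating system.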

[11] = target: Dual specificity protein kinase CLK4 (Homo sapiens) (UniProt Q9HAZ1); experiment: qHTS Assay for Inhibitors of CDC-like Kinase 4 (Kinase-Glo Assay) (AID 1770); further: nearly all actives have a fitted effect of over 65% in size; further: potency means the concentration at half of the fitted maximal effect
Dual specificity protein kinase CLK4 (Homo sapiens), sequence (Q9HAZ1 whole entry, looked up): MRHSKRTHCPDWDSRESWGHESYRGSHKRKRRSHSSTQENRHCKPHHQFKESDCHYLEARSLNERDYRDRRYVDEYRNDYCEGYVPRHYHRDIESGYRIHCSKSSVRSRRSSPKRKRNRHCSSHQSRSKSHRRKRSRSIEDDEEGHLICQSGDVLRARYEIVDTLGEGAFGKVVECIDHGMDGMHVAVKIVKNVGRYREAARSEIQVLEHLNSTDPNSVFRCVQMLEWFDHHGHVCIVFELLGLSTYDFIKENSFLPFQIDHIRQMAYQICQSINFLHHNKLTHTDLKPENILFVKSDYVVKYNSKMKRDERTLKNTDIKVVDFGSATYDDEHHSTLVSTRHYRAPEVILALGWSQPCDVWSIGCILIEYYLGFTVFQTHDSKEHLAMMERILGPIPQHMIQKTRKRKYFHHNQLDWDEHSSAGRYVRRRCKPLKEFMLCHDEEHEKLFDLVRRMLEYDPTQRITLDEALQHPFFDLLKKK
Method in brief: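 25 nM Clk4 with 100 uM RS repeat peptide and 1 uM ATP (final) in Tris pH7.5, 10 mM MgCl2, 4.5 h at room temperature. Remaining ATP measured by Kinase-Glo luciferase luminescence.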

[12] = target: Dual specificity protein kinase CLK4 (Homo sapiens) (UniProt Q9HAZ1); experiment: qHTS Assay for Inhibitors of CDC-like Kinase 4 (ADP-Glo Assay) (AID 1771); further: nearly all actives have a fitted effect of over 70% in size; further: potency means the concentration at half of the fitted maximal effect
Method in brief: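 In this ADP-Glo format, 1 uM ATP and 100 uM RS peptide served as substrates for 25 nM Clk4 in Mg2+/EGTA/DTT/Triton buffer; reactions ran 1 hr at room temperature before luminescent ADP quantification.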

[13] = Primary qHTS for small molecule stabilizers of the endoplasmic reticulum resident proteome: Secreted ER Calcium Modulated Protein (SERCaMP) assay (AID 1508630); further: on the % scale 0 is the no-effect control and ±100 the full control effect
Method in brief: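 The SH-SY5Y reporter protocol was run at 3 concentrations up to 38.3 uM (primary) or 11 concentrations (follow-up): 16 h compound, 100 nM thapsigargin for 4 h, then extracellular luciferase luminescence.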

[14] = target: Ubiquitin carboxyl-terminal hydrolase 1 (Homo sapiens) (UniProt O94782); experiment: Inhibitors of USP1/UAF1: Pilot qHTS (AID 504865);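 further: rhodamine fluorescence freed from ubiquitin-rhodamine substrate followed over time; top concentration of the series differs between compounds; on the % scale 0 is the no-effect control and ±100 the full control effect; nearly all actives have a fitted effect of over 35% in size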
Ubiquitin carboxyl-terminal hydrolase 1 (Homo sapiens), sequence (O94782 whole entry, looked up): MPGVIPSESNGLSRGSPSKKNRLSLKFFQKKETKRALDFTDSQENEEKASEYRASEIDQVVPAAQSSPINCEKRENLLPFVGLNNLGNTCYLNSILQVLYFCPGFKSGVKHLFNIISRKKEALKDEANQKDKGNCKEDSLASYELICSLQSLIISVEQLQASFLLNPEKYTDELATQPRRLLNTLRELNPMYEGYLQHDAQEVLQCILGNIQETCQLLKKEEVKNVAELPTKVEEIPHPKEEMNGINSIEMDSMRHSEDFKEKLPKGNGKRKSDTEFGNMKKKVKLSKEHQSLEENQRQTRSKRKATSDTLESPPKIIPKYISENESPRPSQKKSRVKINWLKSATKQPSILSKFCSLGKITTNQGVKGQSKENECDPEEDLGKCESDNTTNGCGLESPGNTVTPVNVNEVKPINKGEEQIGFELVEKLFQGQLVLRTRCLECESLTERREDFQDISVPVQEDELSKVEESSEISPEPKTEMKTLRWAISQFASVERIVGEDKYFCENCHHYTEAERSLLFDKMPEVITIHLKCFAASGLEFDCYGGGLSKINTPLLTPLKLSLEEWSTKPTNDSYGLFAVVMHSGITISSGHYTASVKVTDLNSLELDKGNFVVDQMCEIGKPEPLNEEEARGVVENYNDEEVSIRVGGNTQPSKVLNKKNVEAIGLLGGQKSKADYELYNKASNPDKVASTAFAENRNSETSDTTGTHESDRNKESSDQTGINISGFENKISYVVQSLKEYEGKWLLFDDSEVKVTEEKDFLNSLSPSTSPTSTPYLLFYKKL
Method in brief: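 USP1/UAF1 complex at 1 nM preincubated 15 min at room temperature with compound, then Ub-Rho substrate added at 150 nM final. Fluorescence (480/540 nm) read kinetically in 50 mM HEPES pH 7.8, 0.5 mM EDTA, 1 mM TCEP, 0.1 mg/ml BSA, 0.01% Tween-20.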

[15] = target: Cytochrome P450 3A4 (Homo sapiens) (UniProt P08684); experiment: qHTS Assay for Inhibitors and Substrates of Cytochrome P450 3A4 (AID 884); further: potency means the concentration at half of the fitted maximal effect; nearly all actives have a fitted effect of over 50% in size
Method in brief: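 Luminescent readout of luciferin produced by CYP3A4 (20 nM) dealkylation of Luciferin-PPXE, 25 uM (its KM). NADPH-driven reaction ran 60 min at RT after 10 min compound preincubation; data scaled to 57 uM ketoconazole as 100% inhibition.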

[16] = target: Cytochrome P450 2C19 (Homo sapiens) (UniProt P33261); experiment: qHTS Assay for Inhibitors and Substrates of Cytochrome P450 2C19 (AID 899); further: potency means the concentration at half of the fitted maximal effect; nearly all actives have a fitted effect of over 60% in size
Cytochrome P450 2C19 (Homo sapiens), sequence (P33261 whole entry, looked up): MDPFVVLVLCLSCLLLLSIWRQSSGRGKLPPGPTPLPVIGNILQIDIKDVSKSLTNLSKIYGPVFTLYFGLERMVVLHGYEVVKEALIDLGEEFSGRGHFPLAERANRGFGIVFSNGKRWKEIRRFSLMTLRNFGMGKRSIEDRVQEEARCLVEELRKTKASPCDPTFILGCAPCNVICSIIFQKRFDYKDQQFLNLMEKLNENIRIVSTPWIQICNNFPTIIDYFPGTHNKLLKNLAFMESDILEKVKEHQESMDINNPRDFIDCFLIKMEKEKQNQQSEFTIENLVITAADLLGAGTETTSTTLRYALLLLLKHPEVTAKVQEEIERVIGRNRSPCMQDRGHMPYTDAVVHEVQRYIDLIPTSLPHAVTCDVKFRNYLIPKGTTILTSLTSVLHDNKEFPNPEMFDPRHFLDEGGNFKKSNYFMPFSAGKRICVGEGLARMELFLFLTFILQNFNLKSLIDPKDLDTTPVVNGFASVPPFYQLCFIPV
Method in brief: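 Signal comes from luciferase acting on luciferin released by CYP2C19-mediated hydroxylation of Luciferin-H EGE, 10uM (KM). Assay mix: 5nM enzyme, 50mM KPO4; 60 min at 37C with NADPH regeneration. Data normalized against 57uM ketoconazole.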

[17] = target: Cytochrome P450 2C9 (Homo sapiens) (UniProt P11712); experiment: qHTS Assay for Inhibitors and Substrates of Cytochrome P450 2C9 (AID 883); further: on the % scale 0 is the no-effect control and ±100 the full control effect; nearly all actives have a fitted effect of over 60% in size
Method in brief: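 Signal: luciferase luminescence reporting luciferin produced by CYP2C9. Conditions: 10nM enzyme, Luciferin-H 100uM at KM, 25mM KPO4, 37C, 60 min NADPH-driven reaction. Reference: 57uM sulphaphenazole as 100% inhibition.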

Cc1cccc(CNc2cc(-c3ccccc3Cl)ncn2)c1
active: Potency [3] 3.16 µM | Potency [11] 28.2 µM | Potency [12] 28.2 µM
inactive: Potency [1] > 11.4 µM | activity change, negative = inhibition [2] 13.1% | activity change, negative = inhibition [4] -3.92% | activity, negative = inhibition [5] 0.338% | Potency [6] > 46 µM | Potency [7] > 46 µM | Potency [8] | Potency [9] | Potency [10] | outcome [13]

CN(Cc1ccco1)c1nc(-c2ccoc2)nc2ccccc12
inactive: Potency [1] > 11.4 µM | activity change, negative = inhibition [2] -25.1% | activity change, negative = inhibition [4] -18.3% | activity, negative = inhibition [5] -4.21% | Potency [6] > 46 µM | Potency [7] > 46 µM | Potency [8] | Potency [10] | Potency [11] | Potency [12] | Potency [14] | outcome [13]
active: Potency [3] 0.398 µM

c1ccc(Nc2nc(-c3ccc4c(c3)OCO4)nc3ccccc23)cc1
inactive: activity change, negative = inhibition [2] -19.9% | activity change, negative = inhibition [4] -26.1% | activity, negative = inhibition [5] -2.81% | Potency [6] > 46 µM | Potency [7] > 46 µM | Potency [8] | Potency [10] | Potency [14] | outcome [13]
active: Potency [1] 9.63 µM | Potency [3] 1.26 µM | Potency [15] 5.01 µM | Potency [16] 3.16 µM | Potency [11] 28.2 µM | Potency [12] 31.6 µM

COCCNc1ccnc(-c2ccccc2C)n1
active: Potency [3] 12.6 µM
inactive: Potency [1] > 11.4 µM | activity change, negative = inhibition [2] -9.97% | activity change, negative = inhibition [4] 3.48% | activity, negative = inhibition [5] 15.6% | Potency [6] > 46 µM | Potency [7] > 46 µM | Potency [8] | Potency [9] | Potency [11] | Potency [12] | Potency [14] | outcome [13]

FC(F)(F)c1ccccc1-c1nc(NC2CC2)c2ccccc2n1
active: Potency [1] 6.53 µM | Potency [3] 0.398 µM | Potency [11] 14.1 µM | Potency [12] 14.1 µM
inactive: activity change, negative = inhibition [2] 3.67% | activity change, negative = inhibition [4] 8.57% | activity, negative = inhibition [5] 8.2% | Potency [6] > 46 µM | Potency [7] > 46 µM | Potency [8] | Potency [10] | Potency [14] | outcome [13]

CS(=O)(=O)Nc1cccc(-c2nc(NCc3ccccc3)c3ccccc3n2)c1
inactive: Potency [1] > 11.4 µM | activity change, negative = inhibition [2] -10.8% | activity change, negative = inhibition [4] 7.92% | activity, negative = inhibition [5] -10.7% | Potency [6] > 46 µM | Potency [7] > 46 µM | Potency [8] | Potency [10] | Potency [14] | outcome [13]
active: Potency [3] 2.51 µM | Potency [15] 3.16 µM | Potency [11] 31.6 µM | Potency [12] 28.2 µM

COc1cccc(-c2cc(NCc3cccnc3)ncn2)c1
active: Potency [3] 0.631 µM | Potency [15] 3.98 µM | Potency [11] 14.1 µM | Potency [12] 14.1 µM
inactive: Potency [1] > 11.4 µM | activity change, negative = inhibition [2] 12.8% | activity change, negative = inhibition [4] 0.0139% | activity, negative = inhibition [5] -7.08% | Potency [6] > 46 µM | Potency [7] > 46 µM | Potency [8] | Potency [9] | Potency [10] | Potency [14] | outcome [13]

c1ccc(CNc2ncncc2-c2ccc3c(c2)OCO3)cc1
inactive: Potency [1] > 11.4 µM | activity change, negative = inhibition [2] -23.4% | activity change, negative = inhibition [4] 7.28% | activity, negative = inhibition [5] -0.121% | Potency [6] > 46 µM | Potency [7] > 46 µM | Potency [8] | Potency [10] | Potency [14] | outcome [13]
active: Potency [3] 0.126 µM | Potency [15] 0.501 µM | Potency [16] 0.501 µM | Potency [11] 6.31 µM | Potency [12] 7.08 µM

CN(C)c1nc(-c2cccnc2)nc2ccccc12
active: Potency [3] 0.126 µM | Potency [15] 7.94 µM | Potency [11] 28.2 µM | Potency [12] 25.1 µM
inactive: Potency [1] > 11.4 µM | activity change, negative = inhibition [2] 12.7% | activity change, negative = inhibition [4] -1.56% | activity, negative = inhibition [5] -4.72% | Potency [6] > 46 µM | Potency [7] > 46 µM | Potency [8] | Potency [9] | activity change, negative = inhibition [17] 81% [at 2.29 µM] | Potency [10] | Potency [14] | outcome [13]

CNc1nc(-c2cccc(NS(C)(=O)=O)c2)nc2ccccc12
inactive: Potency [1] > 11.4 µM | activity change, negative = inhibition [2] -8.82% | activity change, negative = inhibition [4] 6.53% | activity, negative = inhibition [5] -10.2% | Potency [6] > 46 µM | Potency [7] > 46 µM | Potency [8] | Potency [9] | Potency [10] | Potency [14] | outcome [13]
active: Potency [3] 0.398 µM | Potency [11] 14.1 µM | Potency [12] 22.4 µM

CNc1nc(-c2ccoc2)nc2ccccc12
inactive: Potency [1] > 11.4 µM | activity change, negative = inhibition [2] 0.93% | activity change, negative = inhibition [4] -22.3% | activity, negative = inhibition [5] 8.64% | Potency [6] > 46 µM | Potency [7] > 46 µM | Potency [8] | Potency [9] | Potency [10] | Potency [11] | Potency [12] | outcome [13]
active: Potency [3] 0.398 µM

Cc1cnc(CNc2ccnc(-c3cccc(C#N)c3)n2)cn1
active: Potency [3] 1.26 µM | Potency [11] 22.4 µM | Potency [12] 15.8 µM
inactive: Potency [1] > 11.4 µM | activity change, negative = inhibition [2] -12.1% | activity change, negative = inhibition [4] 16.3% | activity, negative = inhibition [5] 6.8% | Potency [6] > 46 µM | Potency [7] > 46 µM | Potency [8] | Potency [9] | Potency [10] | Potency [14] | outcome [13]
